outcome, Potency and max activation data for eight compounds are collected here from PubChem BioAssay (Tox21).

Assay [1] addresses Progesterone receptor (Homo sapiens) (UniProt P06401). Description: qHTS assay to identify small molecule agonists of the progesterone receptor (PR) signaling pathway (AID 1346784; calls by dose curve; note: nearly all actives have a fitted effect of over 30% in size). A digest of the protocol:
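PR-UAS-bla HEK 293T cells (beta-lactamase reporter under UAS) in 2% charcoal-stripped FBS, dosed with 23 nL compound after 6 hr, incubated 16hr at 37C. LiveBLAzer B/G FRET substrate added, fluorescence read after 2 hours.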
(In general: Quantitative high-throughput screening tests each substance at several concentrations.)

The target is the same in assay [2]. Description: qHTS assay to identify small molecule antagonists of the progesterone receptor (PR) signaling pathway (AID 1346795; active = well fitted inhibition curve with a large enough effect in the signal ratio in the repeat runs, not every such curve was filed as active; the % refers to the signal ratio). In short, it runs like this: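 PR-UAS-bla HEK293T cells with beta-lactamase reporter under UAS control, in 2% charcoal-stripped FBS, treated with compounds plus 1 nM promegestone (R5020, final) for 16 hr at 37C. Read-out: FRET beta-lactamase substrate fluorescence after 2 hr at room temperature.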

The nature of assay [3]: qHTS assay to identify small molecule antagonists of the progesterone receptor (PR) signaling pathway - cell viability counter screen (AID 1346798). Note: nearly all actives have a fitted effect of over 50% in size. Note: potency is the fitted concentration of half-maximal effect. A digest of the protocol:
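PR-UAS-bla HEK293T cells, 3,000/well in 2% charcoal-stripped FBS medium, dosed with compounds plus R5020 agonist and incubated 16 h at 37C. Viability then measured in the same wells by CellTiter-Glo luminescence after 30 min at RT.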

Assay [4] is described as follows: qHTS assay to identify small molecule agonists of the progesterone receptor (PR) signaling pathway - cell viability counter screen (AID 1346799; calls by dose curve; note: nearly all actives have a fitted effect of over 45% in size; note: potency is the fitted concentration of half-maximal effect). A digest of the protocol: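 Counter screen in the PR-UAS-bla HEK293T wells (2% charcoal-stripped FBS, 16 h compound exposure at 37 C) after the bla read. CellTiter-Glo added, 30 min at room temperature, luminescence read as cell viability.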

A short description of assay [5]: qHTS assay to identify small molecule antagonists of the TGF-beta/Smad signaling pathway - cell viability counter screen (AID 1346824). Note: nearly all actives have a fitted effect of over 50% in size. Note: potency is the fitted concentration of half-maximal effect. A digest of the protocol:
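Cytotoxicity counter-screen run in the same wells as the beta-lactamase Smad reporter read: CellTiter-Glo luminescence after 30 min at room temperature. HEK 293T SBE-bla cells had 5 hr compound exposure at 37 C with TGF-beta1 (0.25 ng/mL stock).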

Assay [6] in a line: qHTS assay to identify small molecule agonists of the TGF-beta/Smad signaling pathway - cell viability counter screen (AID 1346829). Note: nearly all actives have a fitted effect of over 45% in size. Note: potency is the fitted concentration of half-maximal effect. A digest of the protocol: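 Cytotoxicity counter screen: CellTiter-Glo luminescence (30 min, room temperature) measured in the SBE-bla HEK 293T reporter wells after 5 hr compound treatment at 37 C and the 2 hr substrate step.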
Assay [7] is described as follows: qHTS assay to identify small molecule agonists of the TGF-beta/Smad signaling pathway (AID 1346859; active = well fitted activation curve with a large enough effect in the signal ratio in the repeat runs, not every such curve was filed as active; the % refers to the signal ratio; note: series mostly up to about 77 µM). In short, it runs like this: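 SBE-bla HEK293T cells plated overnight, then compound exposure for 5 h at 37 C. Beta-lactamase reporter read with LiveBLAzer B/G FRET substrate after 2 h at room temperature, fluorescence at 405 nm excitation, 460/530 nm emission.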

Assay [8] can be described thus: Human pregnane X receptor (PXR) small molecule agonists, qHTS cell viability counter screen (AID 1346977). Note: nearly all actives have a fitted effect of over 50% in size. Note: potency is the fitted concentration of half-maximal effect. A digest of the protocol:
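PXR-Luc HepG2 cells (2,000/well, 5% charcoal-stripped FBS) preincubated 5 hr, then exposed to compounds 24 hr at 37 C. Viability read in the same wells by CellTiter-Fluor fluorescence, reagent added at 23 hr, 1 hr incubation.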

A short description of assay [9]: Caspase-3/7 induction in CHO-K1 cells by small molecules, qHTS cell viability counter screen (AID 1346979). Note: nearly all actives have a fitted effect of over 35% in size. Note: potency is the fitted concentration of half-maximal effect. In short, it runs like this: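 Wild-type CHO-K1 cells (1,500/well) treated with compound after 5 h plating; after 16 h at 37C, viability read as CellTiter-Fluor fluorescence following 1 h reagent incubation, in the same wells as the caspase read.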
A short description of assay [10]: Caspase-3/7 induction in CHO-K1 cells by small molecules, qHTS assay (AID 1346980). Note: nearly all actives have a fitted effect of over 15% in size. A digest of the protocol:
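Luminescent Caspase-Glo 3/7 read (30min, room temperature) quantified apoptosis induction. Cells were wild-type CHO-K1, treated with compound for 17hr at 37 C and 5% CO2.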

A short description of assay [11]: Caspase-3/7 induction in HepG2 cells by small molecules, qHTS cell viability counter screen (AID 1346981). Note: nearly all actives have a fitted effect of over 30% in size. Note: potency is the fitted concentration of half-maximal effect. In short, it runs like this: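 CellTiter-Fluor fluorescence measured viability in the same wells used for Caspase-Glo 3/7. HepG2 (wild type) at 2,000 cells/well were pre-incubated 5 hr, dosed, and given reagent at 16 hr, with 1 hr further at 37C.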
Assay [12] concerns the target Nuclear receptor subfamily 1 group I member 2 (Homo sapiens) (UniProt O75469). Description: Human pregnane X receptor (PXR) small molecule agonists, qHTS assay (AID 1346982). Note: nearly all actives have a fitted effect of over 35% in size. Note: potency is the fitted concentration of half-maximal effect. In short, it runs like this: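 Agonist mode: luminescence from ONE-Glo after 24 h compound exposure at 37C in HepG2 cells carrying hPXR-responsive CYP3A4 luciferase, plated in charcoal-stripped serum medium 5 h beforehand.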

Assay [13] is described as follows: qHTS assay to identify small molecule agonists of the estrogen receptor alpha (ER-alpha) signaling pathway in the presence of an antagonist - cell viability counter screen (AID 1259386). Note: nearly all actives have a fitted effect of over 30% in size. Note: potency is the fitted concentration of half-maximal effect. A digest of the protocol: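 Compounds tested at 15 concentrations for 22 h at 37C alongside 10.0nM (final) ICI-182,780 antagonist, in VM7Luc4E2 cells grown in phenol red-free, charcoal-stripped medium. Viability read by CellTiter-Fluor fluorescence after 1 h reagent incubation.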

Assay [14] deals with Thyrotropin-releasing hormone receptor (Homo sapiens) (UniProt P34981). Description: qHTS assay to identify small molecule antagonists of the thyrotropin-releasing hormone receptor (TRHR) signaling pathway (AID 1346877; active = well fitted inhibition curve with a large enough effect in the repeat runs, not every such curve was filed as active; note: series mostly up to about 51 µM). A digest of the protocol:
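Antagonist mode: after a 5 min room-temperature compound exposure, cells were stimulated with 1 nM (final) TRH. Dye-loaded TRHR-HEK293 cells were used, and calcium-dependent fluorescence was followed for 3 min, with 15-point titrations run in triplicate.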

For assay [15] the target is unchanged. Description: qHTS assay to identify small molecule agonists of the thyrotropin-releasing hormone receptor (TRHR) signaling pathway (AID 1346891; calls by dose curve; note: series mostly up to about 58 µM). In short, it runs like this:
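HEK293 cells expressing TRHR plated 18 h at 37 C/5% CO2, calcium dye-loaded 2 h at 37 C, then compound added (agonist mode); kinetic calcium fluorescence read 3 min at 1 s intervals; 15 concentrations in triplicate.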

Assay [16] in a line: Caspase-3/7 induction in HepG2 cells by small molecules, qHTS assay (AID 1346978). Note: nearly all actives have a fitted effect of over 15% in size. In short, it runs like this: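 Caspase-3/7 induction was measured by Caspase-Glo 3/7 luminescence (30 min, room temperature) after a 17 hr compound exposure of wild-type HepG2 cells seeded at 2,000 per well and pre-incubated 5 hr.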
Assay [17] deals with Nuclear receptor subfamily 1 group I member 2 (Rattus norvegicus) (UniProt Q9R1A7). Description: Rat pregnane X receptor (rPXR) activation by small molecules, qHTS assay (AID 1346983). Note: nearly all actives have a fitted effect of over 20% in size. The settings on record: rPXR luciferase reporter cells, One-Glo luminescence, 24 h; max activation: hits give high values. In short, it runs like this:
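Luminescent readout (One-Glo luciferase, 30 min room temperature) followed 24 hr compound treatment at 37 C of rPXR cells plated 2,000 per well and preincubated 5hr; qHTS format with compounds delivered in DMSO.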

For assay [18], the target named is Nuclear receptor subfamily 1 group I member 2 (Homo sapiens) (UniProt O75469). Description: CYP3A4 induction through human pregnane X receptor (PXR) by small molecules, qHTS assay (AID 1346984). Note: nearly all actives have a fitted effect of over 40% in size. A digest of the protocol:
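Read-out is luminescence after One-Glo addition, following a 3 hr, 37C incubation with Luciferin-IPA CYP3A4 substrate (3uM final). Before that, compounds were on DPX-2 cells (HepG2 co-transfected with PXR element plus CYP3A4-promoter luciferase) for 24 hr at 37C.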

Assay [19] has the same target. Description: Human pregnane X receptor (PXR) activation by small molecules, qHTS assay (AID 1346985). Note: nearly all actives have a fitted effect of over 40% in size. In short, it runs like this:
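DPX-2 cells (HepG2 co-transfected with a PXR response element and a CYP3A4-promoter luciferase construct) were seeded at 2,000 per well, rested 5 hr at 37C, then exposed to DMSO-dissolved compounds for 24 hr. Activation was read as luciferase luminescence.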

The target of assay [20] is Cytochrome P450 2D6 (Homo sapiens) (UniProt P10635). Description: Cytochrome P450 Family 2 Subfamily D Member 6 (CYP2D6) small molecule antagonists: luciferase reporter qHTS assay (AID 1671196). Note: nearly all actives have a fitted effect of over 50% in size. Note: potency is the fitted concentration of half-maximal effect. In short, it runs like this: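 CYP2D6 activity was followed as luminescence from its luciferin product after a 1 h NADPH-driven reaction at room temperature. Enzyme-substrate mix and compound were pre-incubated for 10 min, and the signal was read 20 min after adding detection reagent.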
Sequence of Cytochrome P450 2D6 (Homo sapiens) (P10635 whole entry, looked up): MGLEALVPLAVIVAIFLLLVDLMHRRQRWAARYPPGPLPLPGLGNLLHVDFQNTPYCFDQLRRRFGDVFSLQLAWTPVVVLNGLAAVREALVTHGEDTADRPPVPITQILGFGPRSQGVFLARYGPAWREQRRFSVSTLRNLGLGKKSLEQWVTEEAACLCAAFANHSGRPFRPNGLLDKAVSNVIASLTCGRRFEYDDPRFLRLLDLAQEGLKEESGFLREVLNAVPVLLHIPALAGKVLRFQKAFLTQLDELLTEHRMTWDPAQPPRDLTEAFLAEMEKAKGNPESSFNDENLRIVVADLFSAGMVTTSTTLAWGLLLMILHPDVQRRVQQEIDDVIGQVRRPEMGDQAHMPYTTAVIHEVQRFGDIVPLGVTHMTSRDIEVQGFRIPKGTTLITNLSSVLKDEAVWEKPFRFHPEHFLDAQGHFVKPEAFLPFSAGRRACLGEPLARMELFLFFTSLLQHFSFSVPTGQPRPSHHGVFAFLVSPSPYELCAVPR
(In general: A reporter such as luciferase makes a cellular process visible.)

A number with no mark means an inactive call. Records with an inconclusive call do not appear. The source made the active and inactive calls. Unless noted, calls come from the whole dose curve; as a rule, active = well fitted curve in the direction sought with a large enough effect in the repeat runs; inconclusive = weak or mixed curves; inactive = no such curve, though single readings can be large; an effect the other way counts as inactive or inconclusive.
% is set by controls: 0 for no effect and ±100 for the full control effect.

Sequence of Progesterone receptor (Homo sapiens) (P06401 whole entry, looked up): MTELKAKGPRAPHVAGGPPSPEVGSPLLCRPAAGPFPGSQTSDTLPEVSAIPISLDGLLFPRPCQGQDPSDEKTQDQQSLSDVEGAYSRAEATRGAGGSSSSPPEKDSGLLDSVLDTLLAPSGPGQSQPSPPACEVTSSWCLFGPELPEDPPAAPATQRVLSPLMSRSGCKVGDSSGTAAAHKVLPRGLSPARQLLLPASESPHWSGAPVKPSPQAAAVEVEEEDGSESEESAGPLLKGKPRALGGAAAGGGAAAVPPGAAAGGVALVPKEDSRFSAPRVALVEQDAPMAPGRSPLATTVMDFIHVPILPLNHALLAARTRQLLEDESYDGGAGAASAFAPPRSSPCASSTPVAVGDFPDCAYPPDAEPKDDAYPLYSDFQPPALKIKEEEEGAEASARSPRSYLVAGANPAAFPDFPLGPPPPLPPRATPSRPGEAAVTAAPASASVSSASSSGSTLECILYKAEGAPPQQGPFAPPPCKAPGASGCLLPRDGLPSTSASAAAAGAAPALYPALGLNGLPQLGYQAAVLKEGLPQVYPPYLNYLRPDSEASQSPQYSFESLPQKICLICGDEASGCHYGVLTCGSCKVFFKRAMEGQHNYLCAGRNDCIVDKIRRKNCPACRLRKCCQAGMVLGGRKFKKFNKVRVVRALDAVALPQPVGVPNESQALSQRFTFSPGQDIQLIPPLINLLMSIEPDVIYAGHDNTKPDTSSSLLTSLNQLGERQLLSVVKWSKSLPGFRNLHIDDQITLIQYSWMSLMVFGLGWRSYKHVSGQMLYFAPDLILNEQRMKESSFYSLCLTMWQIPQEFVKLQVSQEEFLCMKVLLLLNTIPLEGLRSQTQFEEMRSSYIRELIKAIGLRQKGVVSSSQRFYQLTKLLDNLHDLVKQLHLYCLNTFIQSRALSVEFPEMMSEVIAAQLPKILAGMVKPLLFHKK
Sequence of Nuclear receptor subfamily 1 group I member 2 (Homo sapiens) (O75469 whole entry, looked up): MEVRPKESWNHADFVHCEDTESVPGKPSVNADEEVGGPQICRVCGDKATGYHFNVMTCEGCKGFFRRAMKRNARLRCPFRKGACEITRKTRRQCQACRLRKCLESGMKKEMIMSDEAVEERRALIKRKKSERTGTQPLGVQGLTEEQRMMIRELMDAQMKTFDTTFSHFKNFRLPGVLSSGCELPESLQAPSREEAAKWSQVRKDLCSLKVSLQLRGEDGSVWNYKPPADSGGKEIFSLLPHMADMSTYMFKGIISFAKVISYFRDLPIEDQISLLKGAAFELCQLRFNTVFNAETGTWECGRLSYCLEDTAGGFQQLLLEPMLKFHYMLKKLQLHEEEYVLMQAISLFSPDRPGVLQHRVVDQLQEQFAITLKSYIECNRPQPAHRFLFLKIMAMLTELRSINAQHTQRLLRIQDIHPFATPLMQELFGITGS
Sequence of Thyrotropin-releasing hormone receptor (Homo sapiens) (P34981 whole entry, looked up): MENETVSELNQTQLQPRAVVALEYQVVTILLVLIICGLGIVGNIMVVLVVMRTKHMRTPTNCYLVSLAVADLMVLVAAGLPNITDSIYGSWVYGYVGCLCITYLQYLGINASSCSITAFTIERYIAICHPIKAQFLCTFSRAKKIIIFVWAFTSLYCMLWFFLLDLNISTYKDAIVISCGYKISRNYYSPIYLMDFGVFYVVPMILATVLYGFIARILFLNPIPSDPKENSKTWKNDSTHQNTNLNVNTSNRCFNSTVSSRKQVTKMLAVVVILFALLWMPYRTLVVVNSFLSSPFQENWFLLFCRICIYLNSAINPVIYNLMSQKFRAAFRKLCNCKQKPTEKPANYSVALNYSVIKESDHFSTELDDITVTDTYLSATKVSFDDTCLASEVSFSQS
Sequence of Nuclear receptor subfamily 1 group I member 2 (Rattus norvegicus) (Q9R1A7 whole entry, looked up): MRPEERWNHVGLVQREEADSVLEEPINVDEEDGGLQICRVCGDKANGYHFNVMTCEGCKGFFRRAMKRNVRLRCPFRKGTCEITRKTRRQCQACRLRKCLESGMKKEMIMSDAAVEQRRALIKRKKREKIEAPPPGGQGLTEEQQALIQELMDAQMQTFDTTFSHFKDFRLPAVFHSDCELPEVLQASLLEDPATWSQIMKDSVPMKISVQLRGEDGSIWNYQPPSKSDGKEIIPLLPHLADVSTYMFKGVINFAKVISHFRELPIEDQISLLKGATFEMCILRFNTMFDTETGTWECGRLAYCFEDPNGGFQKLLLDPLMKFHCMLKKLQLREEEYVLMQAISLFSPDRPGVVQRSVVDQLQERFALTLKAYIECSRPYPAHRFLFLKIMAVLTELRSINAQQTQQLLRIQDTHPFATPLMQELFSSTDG

On to `CC(C)c1ccccc1C(C)C`, for which the call in assay [1] and in assay [7] was inactive. Also, the Potency result in assay [2], in assay [3], in assay [4], in assay [5], in assay [6] and in assay [8] was “inactive” each time. Moreover, the Potency result in [9], in assay [10], in assay [11] and in [12] was “inactive” in each case.

With `NC(N)=NN=C(/C=C/c1ccc([N+](=O)[O-])o1)/C=C/c1ccc([N+](=O)[O-])o1`, the Potency in assay [13] was 9.44 µM (active); in assay [3], 23.7 µM (active); in assay [4], 23.7 µM (active); in [5] it was 23.9 µM (active); in assay [6], 21.3 µM (active); in assay [8], 6.68 µM (active). Further, the Potency is 5.31 µM (active) in assay [9], 8.41 µM (active) in [11], 2.66 µM (active) in assay [12] and 15.5 µM (active) in [20]. Also, the call in assay [7], in assay [14] and in [16] was inactive. The Potency result in assay [15], in assay [18] and in assay [19] was “inactive” each time. Further, the max activation in assay [17] was -21.7%.

For the compound `Oc1ccc(O)c2c(O)cccc12`, the Potency result in assay [13], in [3], in assay [4], in assay [5], in assay [6] and in [15] was “inactive” in each case. Further, the Potency entry in assay [8], in assay [9], in [10], in assay [12] and in [20] was “inactive” each time. For the same compound, the compound was classed as inactive in [7], in [14] and in assay [16].

With `O=C(O)Cc1sc(-c2ccccc2)nc1-c1ccc(Cl)cc1`, the Potency result in assay [13], in [5], in assay [6], in assay [15], in assay [8] and in assay [9] was “inactive” throughout. Also, the Potency result in assay [10], in assay [11], in [12], in assay [18], in [19] and in assay [20] was “inactive” in each case. The result in assay [1] and in assay [14] was inactive. The max activation in assay [17] was 0.948%.

In the case of `CCCCCc1ccc(N)cc1`, the outcome in assay [1], in [7], in assay [14] and in assay [16] was inactive. In addition, the Potency entry in assay [2], in assay [3], in assay [4], in assay [5], in assay [6] and in assay [15] was “inactive” in each case. Besides, the Potency entry in assay [8], in assay [10] and in assay [11] was “inactive” each time. The Potency in [20] was 31.7 µM (active).

With `O=[N+]([O-])c1cc[n+]([O-])cc1`, the Potency in assay [13] was 68.6 µM (active); in assay [8], 54.5 µM (active); in [9], 38.6 µM (active); in assay [20], 35.6 µM (active). The Potency entry in assay [3], in [6], in assay [15], in assay [10] and in assay [12] was “inactive” each time. Further, the compound was classed as inactive in [7] and in [14].

For `c1ccc(CNCc2ccccc2)cc1`, the compound was called inactive in [1], in [7] and in [16]. In addition, the Potency entry in [2], in assay [3], in assay [4], in assay [5], in assay [6] and in assay [8] was “inactive” in each case. Also, the Potency result in [9], in assay [10], in assay [11] and in assay [12] was “inactive” in each case. For the same compound, the Potency in [20] is 1.12 µM (active).

As for `CC(C)NCC(O)COc1ccc(CC(N)=O)cc1` (stereo unspecified), the result in [1], in assay [7], in assay [14] and in assay [16] was inactive. Further, the Potency result in [2], in [3], in assay [5], in assay [6], in assay [15] and in [8] was “inactive” in each case. Also, the Potency entry in assay [9], in assay [10], in [11] and in [12] was “inactive” in each case.
